Structures can show the parent of a compound that is named as a salt.
System: OCI-AML2
Test: cell viability relative to vehicle control; higher = less cytotoxic
Settings: 10 µM; SRSF2 genotype: wt/wt
Outline: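 Mutant clones made by CRISPR editing and their isogenic wild-type counterparts, from four leukaemia lines, were exposed to a single 10 µM dose of each library compound for 48 h. The supernatant was then removed and CellTiter-Glo luminescence was read. Viability was reported as percent of the on-plate vehicle control.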

| Compound | cell viability |
| --- | --- |
| CCCSc1nc(N[C@@H]2C[C@H]2c2ccc(F)c(F)c2)c2nnn([C@@H]3C[C@H](OCCO)[C@@H](O)[C@H]3O)c2n1 [Ticagrelor] | 70% |
| O=[N+]([O-])c1cn2c(n1)OC[C@@H](OCc1ccc(OC(F)(F)F)cc1)C2 | 99.5% |
| Cn1cncc1[C@@](N)(c1ccc(Cl)cc1)c1ccc2c(c1)c(-c1cccc(Cl)c1)cc(=O)n2C [Tipifarnib (Zarnestra)] | 26% |
| CCN1CCN(C(=O)N[C@@H](C(=O)N[C@@H]2C(=O)N3C(C(=O)O)=C(CSc4nnnn4C)CS[C@H]23)c2ccc(O)cc2)C(=O)C1=O [Cefoperazone (Cefobid)] | 104% |
| C[C@]1(O)C[C@@H](c2nc(-c3ccc4ccc(-c5ccccc5)nc4c3)c3c(N)nccn32)C1 [OSI-906 (Linsitinib)] | 38.1% |
| O=c1c(O)c(-c2ccc(O)c(O)c2)oc2cc(O)ccc12 [Fisetin (Fustel)] | 95.1% |
| CC1(C)[C@@H](O)CC[C@]2(C)[C@H]3C(=O)C=C4[C@@H]5C[C@@](C)(C(=O)O)CC[C@]5(C)CC[C@@]4(C)[C@]3(C)CC[C@@H]12 [Enoxolone (Glycyrrhetin)] | 106% |
| OCCN1C[C@H](O)[C@@H](O)[C@H](O)[C@H]1CO [Miglitol (Glyset)] | 94.9% |
| CC(OC(=O)OC1CCCCC1)OC(=O)C1=C(CSc2nnnn2CCN(C)C)CS[C@@H]2[C@H](NC(=O)Cc3csc(N)n3)C(=O)N12 (stereo not given in full) [Cefotiam Hexetil Hydrochloride] | 93.8% |
| COc1ccc(-c2nc(-c3cc(C(F)(F)F)cc(C(F)(F)F)c3)n(Cc3ccc(C(N)=O)cc3)c2-c2ccc(OC)cc2)cc1 [Apoptozole] | 84.9% |
| Nc1ncnc2c1nc(Br)n2[C@@H]1O[C@@H]2COP(=O)(O)O[C@H]2[C@H]1O [8-Bromo-cAMP] | 93.2% |
| Cc1noc(NS(=O)(=O)c2ccc(N)cc2)c1C [Sulfisoxazole] | 104% |
| COC(=O)c1ccccc1O [Methyl salicylate] | 102% |
| CC(C)C(NC(=O)c1ccc2ccccc2n1)C(=O)NC(CC(=O)O)C(=O)COc1c(F)cccc1F (stereo not given) | 101% |
| O=C(O)c1ccco1 [2-Furoic acid] | 102% |
| c1cn2cc(-c3ccc4cn[nH]c4c3)nc(Nc3ccc(N4CCOCC4)cc3)c2n1 [Entospletinib (GS-9973)] | 85.6% |
| COc1cc(CO)cc(OC)c1O [4-Hydroxy-3,5-dimethoxybenzyl alcohol] | 105% |
| O=c1nc(N2CCOCC2)oc2c(-c3cccc4c3sc3ccccc34)cccc12 | 80.3% |
| N[C@@H](CS)C(=O)O [L-Cysteine HCl] | 94.3% |
| Cc1cc(C)c(CNC(=O)c2cc(-c3ccc(N4CCN(C)CC4)nc3)cc3c2c(C)cn3C(C)C)c(=O)[nH]1 | 82.2% |

| Compound | cell viability |
| --- | --- |
| COc1ccc(C[C@@H]2c3cc(Oc4cc(C[C@@H]5c6cc(OC)c(OC)cc6CCN5C)ccc4O)c(OC)cc3CCN2C)cc1 [Neferine] | 102% |
| CNC[C@H](O)c1ccc(O)c(O)c1 [Epinephrine bitartrate (Adrenalinium)] | 112% |
| C=C(C)[C@@H]1CCC2=CC(=O)C[C@@H](C)[C@]2(C)C1 [Nootkatone] | 103% |
| C[n+]1c2n(c(=O)c3ccccc31)CCc1c-2[nH]c2ccccc12 [Dehydroevodiamine hydrochloride] | 96.2% |
| Cn1cc(C(=O)Nc2ccc3c(c2)OCCO3)c2ccccc2c1=O | 95.8% |
| CC(CCC(=O)NCCS(=O)(=O)O)C1CCC2C3C(O)CC4CC(O)CCC4(C)C3CCC12C (stereo not given) [Taurochenodeoxycholic acid] | 97.8% |
| CC(C)c1nc(CN(C)C(=O)N[C@@H](CCN2CCOCC2)C(=O)N[C@H](CC[C@H](Cc2ccccc2)NC(=O)OCc2cncs2)Cc2ccccc2)cs1 [Cobicistat (GS-9350)] | 83.8% |
| CO/N=C(\C(=O)N[C@@H]1C(=O)N2C(C(=O)O)=C(CSc3nnnn3C)CS[C@H]12)c1csc(N)n1 [Cefmenoxime hydrochloride] | 101% |
| CCCCOc1nc(N)c2c(n1)N(Cc1cccc(CN3CCCC3)c1)CC(=O)N2 | 90.6% |
| Cc1cc(/C=C2/SC(=S)NC2=O)c(C)n1-c1cccnc1 [Optovin] | 97.2% |
| CN(C(Cc1ccc(OS(=O)(=O)c2cccc3cnccc23)cc1)C(=O)N1CCN(c2ccccc2)CC1)S(=O)(=O)c1cccc2cnccc12 (stereo not given) | 76.4% |
| CCCCCCCC(=O)CCc1ccc(O)c(OC)c1 [6-Paradol] | 91.6% |
| CNC(=C[N+](=O)[O-])NCCSCc1ccc(CN(C)C)o1 [Ranitidine Hydrochloride] | 105% |
| CC(C)(C)NC[C@H](O)COc1nsnc1N1CCOCC1 [Timolol Maleate] | 109% |
| O=C(O)CCN1C(=O)/C(=C/c2ccc(-c3ccc([N+](=O)[O-])cc3)o2)SC1=S | 109% |
| C[C@]12CC[C@@H]3c4ccc(O)cc4C[C@@H](CCCCCCCCC[S+]([O-])CCCC(F)(F)C(F)(F)F)[C@H]3[C@@H]1CC[C@@H]2O (stereo not given in full) [Fulvestrant (Faslodex)] | 96.7% |
| OC[C@@H](O)[C@@H](O[C@@H]1O[C@H](CO)[C@H](O)[C@H](O)[C@H]1O)[C@H](O)[C@@H](O)CO [Lactitol] | 95.1% |
| CC(C)N(CCCNC(=O)Nc1ccc(C(C)(C)C)cc1)C[C@H]1O[C@@H](n2ccc3c(N)ncnc32)[C@H](O)[C@@H]1O | 89.6% |
| c1ccc2[nH]c(-c3cscn3)nc2c1 [Thiabendazole] | 105% |
| CN1[C@@H]2CC[C@H]1C[C@@H](OC(c1ccccc1)c1ccccc1)C2 [Benztropine mesylate] | 79.9% |
